# Only some compounds are listed: those with a hit (about 1.6% of all), similar ones and a draw of the others.
# gsp ag: gsp mutant agonism | gsp mutant cells, cAMP HTRF, 30 min | Potency, µM (series often up to 76.9 µM), inactives show at the highest dose activation (cAMP increase), usual class: activators | 340,000 tested, 0.13% active | AID 624287; active means well fitted activation curve with a large enough effect; inconclusive means small, poorly fitted or top-dose-only effect, or another doubt; inactive means no such curve, though single readings can be large or run the other way; cell line not stated here;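 further: phosphodiesterase inhibitor Ro 20-1724 added with compounds to block cAMP breakdown; potency means the concentration at half of the fitted maximal effect; nearly all actives have a fitted effect of over 60% in size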
#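 Cells stably selected in G418 were plated at 2000/well, grown 16-24 hr, then given compounds in DMSO with the PDE inhibitor […] (300 uM solution added) for 30 min at 37C; cAMP was read by HTRF.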
# GRP78 ERSR act: inducers of ER stress response in human glioma cells; U87-MG GRP78 promoter luciferase reporter, 16 h; Potency, µM, without a hit: top-dose activation, hits mostly activators; 420,000 tested, 0.02% active; AID 602332; active means well fitted activation curve with a large enough effect; inconclusive means small, poorly fitted or top-dose-only effect; inactive means no such curve, though single readings can be large or run the other way; further: potency means the concentration at half of the fitted maximal effect; series mostly up to about 76 µM; % of control where 0% means no effect; nearly all actives have a fitted effect of over 35% in size
#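 Stably transfected U87-MG glioma cells carrying a GRP78-based luciferase sensor; 16 h compound incubation. Luminescence end-point read 10 min after Bright-Glo addition at room temperature.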
# Akt phos inh: blocks phosphorylation of Akt. 360,000 tested, 0.32% active. AID 651550. Neuro2A IGF-stimulated pAkt S473 HTRF, 20 min; stronger effect = lower value. activity change, % for hits at 50 µM; in the data active means activity change below about -80%; inconclusive means mostly about -51% to -80%; further: on the % scale 0 is the no-effect control and ±100 the full control effect
#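 Neuro2A cells in DMEM with 0.5% FBS, overnight at 37 deg C, given compound at single 50 µM final, then IGF (6 nM final) for 20 min at 37 deg C. Lysed; phospho-Akt Ser473 by HTRF after 24 h, 665/615 ratio.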
# hERG WT inh: inhibitors of human wildtype KCNH2 potassium channel; AID 720551; 340,000 tested, 0.37% active; U2OS, BacMam KCNH2, thallium flux FluxOr; stronger effect = lower value; Q12809; activity change, % at 1.84 µM;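 active means maximum activity change below -70%; inconclusive means maximum activity change between -70% and -50%; inactive means maximum activity change above -50%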; further: on the % scale 0 is the no-effect control and ±100 the full control effect
#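 U2OS cells were transduced with wild-type KCNH2 virus (2.03 x 10^8 / mL) for 4 h at room temperature, then cultured overnight at 37 C. Thallium flux was read with FluxOr dye. Rate constants were normalized to DMSO controls.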
# gsp antag: gsp mutant antagonism. gsp-mutant cells, cAMP HTRF, 30 min. Potency, µM (highest dose often 76.9 µM), for the others: at the highest dose activity change, negative = inhibition, hits mostly inhibitors. 340,000 tested, 0.4% active; calls by dose curve; cell line not stated here;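 further: intracellular cAMP measured with PDE inhibitor Ro 20-1724 present during compound exposure; potency means the concentration at half of the fitted maximal effect; on the % scale 0 is the no-effect control and ±100 the full control effect; nearly all actives have a fitted effect of over 65% in size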
#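 HTRF cAMP measurement after 30 min RT detection following 30 min, 37C compound treatment alongside […] (added as 300 uM solution) in G418-selected cells seeded at 2000/well and grown 16–24 h.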
# KCNH2 3.1 inh: inhibitors of human KCNH2 3.1 potassium channel isoform; U2OS KCNH2 3.1, thallium flux FluxOr; stronger effect = lower value; activity change, % (tested at about 1.8 µM); 340,000 tested, 0.95% active; AID 720553;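 active means maximum activity change below -70%; inconclusive means maximum activity change from -70% to -50%; inactive means maximum activity change above -50%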;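 further: thallium influx rate constant from kinetic fluorescence after stimulation buffer; on the % scale 0 is the no-effect control and ±100 the full control effect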
#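 We transduce U2OS cells with the mutant 3.1 virus, culture them overnight, load FluxOr with Red40 quencher for 45 min, then add stimulation buffer and read kinetically for 2 min to derive a normalized rate constant.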
# Starred values were filed as active, the others as inactive; i = inactive; ? = inconclusive; nt = not tested or not shown; [ ] = dose if it differs, or a comment.
SMILES,gsp ag,GRP78 ERSR act,Akt phos inh,hERG WT inh,gsp antag,KCNH2 3.1 inh
Cc1cnc(C)c(-c2cc(F)cc3c2OC(CNC(=O)CN2CCCC2)C3)n1 (stereo not given),nt,0%,nt,nt,nt,nt
COc1cc(=O)n2c(c1C(=O)NCc1ccco1)CCN(Cc1ccc3ccccc3c1)CC2,nt,-5%,nt,nt,nt,nt
COc1ccc(-c2cc(C(=O)NCCc3ccc(S(N)(=O)=O)cc3)c3ccccc3n2)cc1,-5%[15.4 µM],2%,i,8,-29%,-78*
C[C@@H]1CCCCO[C@H](CN(C)S(=O)(=O)c2cccs2)[C@H](C)CN([C@@H](C)CO)C(=O)c2cc(NC(=O)NC3CCCCC3)ccc2O1,7%,1%,i,-9,nt,-99*
CN(C)c1nc2cc3c(cc2cc1CN(CC1CCCO1)C(=O)c1cccc(F)c1)OCO3 (stereo not given),nt,-2%,nt,nt,nt,nt
COc1cc(-c2cccc(Cl)c2)cc2c1OCCN(C(=O)CCn1ccc(C)n1)C2,nt,1%,nt,nt,nt,nt
C/C=C(/C)C(=O)OC1CC(C)(C)C[C@H]2C3=CC[C@@H]4[C@@]5(C)CCC(O[C@@H]6O[C@@H](C(=O)O)[C@@H](O)C(O[C@@H]7OC[C@H](O)[C@@H](O)[C@@H]7O[C@@H]7OC(CO)C(O)[C@@H](O)[C@@H]7O)C6O[C@@H]6OC(CO)C(O)C(O)C6O)[C@@](C)(CO)[C@@H]5CC[C@]4(C)[C@]3(C)CC(O)[C@@]12CO (stereo not given in full),nt,-10%,i,12,50µM*,-14
Cc1ccc(C)c(OCC(=O)NCC(C)(C)N2CCOCC2)c1,-2%,-1%,i,10,9%,-13
O=C(c1ccc(S(=O)(=O)Nc2cccc(C(F)(F)F)c2)cc1)N1CCC1,10µM*,-4%,i,4,-6%,2
Oc1cc(-c2nc3ccccc3s2)cc2c1OCCN(Cc1cn[nH]c1-c1ccc(Cl)cc1)C2,nt,-2%,nt,nt,nt,nt
NC(=O)NCc1ccc(Cl)cc1,8%,-1%,i,-21,11%,-80*
CCOc1cc(/C=C(\C#N)C(=O)NCC2CCCO2)ccc1OCC(N)=O (stereo not given),-18%,-1%,i,-136*,3%,-185*
Cc1cc(OCCCCCN2CCCC2)ccc1Cl,20%,0%,i,75,12%,-86*
CCCC12CN3CC(C)(CN(C1)C3c1ccc(OC)cc1)C2=O (stereo not given),?,-4%,i,-2,3%,-5
Cc1ccc(C(=O)Oc2ccc(C(=O)COC(=O)C3CC(=O)N(Cc4ccco4)C3)cc2)cc1 (stereo not given),-6%,?,i,-1,1%,-87*
O=C(c1cccc(C(F)(F)F)c1)C1CCCN(Cc2cccn2-c2ncccn2)C1 (stereo not given),-1%,-5%,i,-72*,9%,-9
COc1cc(C)ccc1OCC(=O)OCC(=O)c1[nH]c(C)c(C(C)=O)c1C,9%[15.4 µM],-5%,i,-2,-18%,4
Cc1cc2nc(N3CCC(NC(C)c4nc(-c5ccccn5)no4)CC3)nc(C)c2cc1C (stereo not given),nt,6%,nt,nt,nt,nt
COC(=O)C1=C(C)N(Cc2ccccc2)C(=NCc2cc(OC)c(OC)c(OC)c2)N[C@H]1c1ccccc1,nt,-4%,i,nt,5%,nt
N#C/C(=C\c1ccc(Cl)cc1)c1nc2ncccc2[nH]1,-39%,12%,-105%*,-3,14%,-2
CCOc1ccc(NC(=O)c2ccc(N3CC4CC(C3)c3cccc(=O)n3C4)c(NC(=O)CCN3CCOCC3)c2)cc1 (stereo not given),-5%,-7%,i,-5,-5%,-22
Cc1ccc(SCc2c(C(=O)N/N=C/c3ccoc3)nnn2-c2nonc2N)cc1,-18%,3%,i,5,32µM*,11
CC(=O)c1c(C)[nH]c(C(=O)OCC(=O)Nc2ccc(Cl)c(S(=O)(=O)N(C)C)c2)c1C,37%,-3%,i,11,40µM*,-3
Cc1nc(N2CCN(c3ccccn3)CC2)c2c(C)c(C(=O)Nc3ccc(Br)cc3C)sc2n1,-2%,-6%,i,-42,-20%,-99*
O=C(O)c1ccc2c3c(cccc13)C(=O)N(c1ccccc1)C2=O,31%,-3%,i,-1,1%,-104*

# Assay outcomes from PubChem BioAssay.
